± gives the standard deviation of the averaged measurements.
Legend:
[1] = system: DLD1; experiment: cell viability (CellTiter-Glo) relative to plate median (fraction of plate median); higher = more viable cells; details: 5 µM; treatment time 24 h; reporter: 7TFP
Summary of the method: (§1)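 On parallel plates, a Tecan F500 reader recorded either firefly luciferase or CellTiterGlo luminescence. The plates held colorectal cancer cells stably transduced with lentiviral TCF/Wnt firefly luciferase reporters (7TFP or TCF4/Wnt), seeded in 384-well format and treated 24 h later with library compounds at a final 5 µM for 24 h. Per-well signals were normalised to the plate median (webcellHTS2, additive, no log transformation), and two independent replicates were averaged.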

[2] = system: HCT116; experiment: as above; details: 5 µM; treatment time 24 h; reporter: TCF4/Wnt
Summary of the method: as §1

[3] = system: SW480; experiment: as above; details: 5 µM; treatment time 24 h; reporter: 7TFP
Summary of the method: as §1

[4] = system: DLD1; experiment: TCF/Wnt firefly luciferase reporter signal relative to plate median (fraction of plate median); higher = higher Wnt reporter signal; details: 5 µM; treatment time 24 h; reporter: 7TFP
Summary of the method: as §1

[5] = system: SW480; experiment: as above; details: 5 µM; treatment time 24 h; reporter: 7TFP
Summary of the method: as §1

Row | SMILES | cell viability [1] | cell viability [2] | cell viability [3] | TCF/Wnt firefly luciferase reporter signal [4] | TCF/Wnt firefly luciferase reporter signal [5]
1 | CNNC | 0.936 ± 0.021 | 0.866 ± 0.11 | 0.945 ± 0.017 | 1.03 ± 0.14 | 0.894 ± 0.14
2 | COc1cc2c(c3oc4cccc(O)c4c(=O)c13)[C@@H]1C=CO[C@@H]1O2 [Sterigmatocystin] | 1.1 ± 0.16 | 1.17 ± 0.014 | 1.08 ± 0.057 | 0.845 ± 0.25 | 0.902 ± 0.077
3 | CC(C)=CCC[C@@H](C(=O)O)[C@H]1CC[C@@]2(C)C3=C(CC[C@]12C)[C@@]1(C)CC[C@H](O)C(C)(C)[C@@H]1CC3 [Trametenolic acid] | 0.995 ± 0.022 | 1.07 ± 0.071 | 1.02 ± 0.028 | 1.08 ± 0.085 | 1.12 ± 0.13
4 | COC(=O)C1=CO[C@@H](C)[C@@H]2CN3CC[C@@]4(C(=O)Nc5ccccc54)[C@H]3C[C@H]12 | 1.1 ± 0.085 | 1.07 ± 0.014 | 1.08 ± 0.035 | 1.02 ± 0.12 | 0.96 ± 0.028
5 | C[C@]12CC[C@H](Cl)C[C@@H]1CC[C@@H]1[C@@H]2CC[C@]2(C)C(=O)CC[C@@H]12 [3beta-CHLOROANDROSTANONE] | 1.08 ± 0.05 | 0.981 ± 0.041 | 1.06 ± 0.071 | 1.07 ± 0.13 | 1.115 ± 0.0071
6 | CNc1ccc(C(=O)CC(O)CCC(C)C2OC(=O)CC(O)CC(=O)CC(O)CC(O)CC(O)CC(O)CC3(O)CC(O)C(C(=O)OC)C(CC(O[C@@H]4O[C@H](C)[C@@H](O)[C@H](N)[C@@H]4O)/C=C/C=C/C=C/C=C/C=C/C=C/C=C/C2C)O3)cc1.COC(=O)C1C(O)CC2(O)CC(O)CC(O)CC(O)CC(O)CC(=O)CC(O)CC(=O)OC(C(C)CCC(O)CC(=O)c3ccc(N)cc3)C(C)/C=C/C=C/C=C/C=C/C=C/C=C/C=C/C(O[C@@H]3O[C@H](C)[C@@H](O)[C@H](N)[C@@H]3O)CC1O2 (stereo not given in full) | 0.932 ± 0.096 | 0.959 ± 0.011 | 0.962 ± 0.0085 | 0.85 ± 0.088 | 0.908 ± 0.023
7 | CC(C)=CCCC1(C)C=Cc2c(O)c3c(c(CC=C(C)C)c2O1)OC12C(CC4CC1C(C)(C)OC2(C/C=C(/C)C(=O)O)C4O)C3=O (stereo not given) | 0.979 ± 0.087 | 1.04 ± 0.014 | 1.08 ± 0.028 | 0.975 ± 0.027 | 0.807 ± 0.036
8 | CO[C@H]1C[C@H](O[C@H]2CC[C@@]3(C)[C@H](CC[C@@H]4[C@@H]3CC[C@]3(C)[C@@H](C5=CC(=O)OC5)[C@@H](OC(C)=O)C[C@]43O)C2)O[C@@H](C)[C@@H]1O | 1.26 ± 0.028 | 0.486 ± 0.31 | 1.31 ± 0.13 | 0.123 ± 0.13 | 0.171 ± 0.12
9 | CC[C@@]1(O)C[C@H](O[C@H]2C[C@H](N(C)C)[C@H](O[C@H]3C[C@@H]4O[C@H]5CC(=O)[C@H](C)O[C@H]5O[C@@H]4[C@H](C)O3)[C@H](C)O2)c2c(cc3c(c2O)C(=O)c2c(O)ccc(O)c2C3=O)[C@H]1C(=O)OC [Cinerubin-B] | 1.04 ± 0.12 | 0.993 ± 0.067 | 1.01 ± 0.028 | 0.991 ± 0.15 | 1.07 ± 0.028
10 | CON1C(=O)[C@H]2NC(=O)[C@]13Oc1cc(O)c(Cl)cc1[C@@H]3SS2 [Aspirochlorine] | 0.736 ± 0.087 | 0.918 ± 0.017 | 0.841 ± 0.026 | 0.981 ± 0.28 | 1 ± 0.035
11 | C[N+]1(C)[C@@H]2C[C@@H](OC(=O)[C@H](CO)c3ccccc3)C[C@H]1[C@@H]1O[C@@H]12 | 1.09 ± 0.021 | 0.971 ± 0.069 | 1.035 ± 0.0071 | 0.9885 ± 0.005 | 1.085 ± 0.0071
12 | CCCCCCCCC(=O)NCc1ccc(O)c(OC)c1 | 1.04 ± 0.064 | 0.972 ± 0.025 | 0.981 ± 0.056 | 0.792 ± 0.14 | 0.822 ± 0.061
13 | CN1[C@@H]2CC[C@H]1C[C@@H](OC(=O)[C@H](CO)c1ccccc1)C2 | 1.06 ± 0.14 | 1.09 | 1 ± 0.086 | 0.974 ± 0.11 | 1.05 ± 0.028
14 | CCOP(=S)(OCC)Oc1ccc2c(C)c(Cl)c(=O)oc2c1 | 0.989 ± 0.044 | 0.983 ± 0.14 | 0.9335 ± 0.005 | 0.928 ± 0.04 | 0.89 ± 0.012
15 | CCCC(=O)O[C@@H]1[C@@H](C)[C@@]2(O)[C@@H](C=C(CO)C[C@]3(O)C(=O)C(C)=C[C@@H]23)[C@@H]2C(C)(C)[C@]12OC(=O)CCC | 0.9955 ± 0.0021 | 0.991 ± 0.069 | 1.02 ± 0.033 | 1.03 ± 0.1 | 0.984 ± 0.0085
16 | C[C@H]1O[C@H](O[C@H]2[C@H](O)[C@@H](O)[C@@H](O)[C@H](O)[C@@H]2O)[C@@H](N)C[C@@H]1NC(=N)C(=O)O | 0.989 ± 0.086 | 1.06 ± 0.035 | 1.035 ± 0.0071 | 1.03 ± 0.028 | 0.949 ± 0.086
17 | O=C(O)c1cccc2nc3ccccc3nc12 [1-Phenazinecarboxylic acid] | 1.12 ± 0.16 | 1.05 | 1.32 ± 0.11 | 0.986 ± 0.091 | 1.03 ± 0.12
18 | COc1ccc2c(c1OC)C(=O)O[C@@H]2[C@H]1c2cc3c(cc2CCN1C)OCO3 | 1.05 ± 0.042 | 1.1 ± 0.078 | 1.1 ± 0.035 | 1.18 ± 0.05 | 1.04 ± 0.097
19 | COc1ccc(Cc2nccc3cc(OC)c(OC)cc23)cc1OC | 1.09 ± 0.085 | 1.01 ± 0.1 | 0.994 ± 0.066 | 0.961 ± 0.052 | 1.07 ± 0.057
20 | CC1(C)C2CC(=O)[C@]3(C)C(CC[C@@]4(C)[C@H](c5ccoc5)OC(=O)[C@H]5O[C@]543)[C@@]2(C)C(=O)C[C@H]1O (stereo not given in full) | 1.015 ± 0.0071 | 0.988 ± 0.018 | 1.01 ± 0.071 | 0.918 ± 0.037 | 0.965 ± 0.079
21 | CC[C@H]1[C@@H]2C[C@H]3[C@@H]4N(C)c5ccccc5[C@]45C[C@@H]([C@@H]2[C@H]5O)N3[C@@H]1O | 0.898 ± 0.03 | 0.899 ± 0.1 | 0.95 ± 0.023 | 0.942 ± 0.0085 | 1.05 ± 0.05
22 | CNC1CC(N)C(O)C(OC2OC(CO)C(O)C3OC4(OC(C(N)CO)C(O)C(O)C4O)OC23)C1O (stereo not given) | 0.983 ± 0.039 | 0.98 ± 0.029 | 0.985 ± 0.017 | 0.979 ± 0.073 | 0.988 ± 0.011
23 | COc1cc2occc2c2oc(=O)ccc12 | 0.986 ± 0.076 | 0.941 ± 0.11 | 0.95 ± 0.026 | 1.06 ± 0.17 | 0.818 ± 0.11
24 | CC(C)N(CCC(C(N)=O)(c1ccccc1)c1ccccn1)C(C)C (stereo not given) | 0.914 ± 0.077 | 0.964 ± 0.029 | 0.981 ± 0.011 | 1.16 ± 0.071 | 1.13 ± 0.014
25 | CCN1C[C@]2(OC(=O)c3ccccc3NC(C)=O)CC[C@H](OC)[C@@]34[C@@H]2C[C@@H]([C@@H]13)[C@@]1(O)C[C@H](OC)[C@H]2C[C@@H]4[C@]1(O)[C@H]2OC | 0.987 ± 0.033 | 0.988 ± 0.032 | 0.9965 ± 0.005 | 0.905 ± 0.083 | 0.98 ± 0.057
26 | CC(=O)O[C@H]1C(=O)[C@@]2(C)[C@H]([C@H](OC(=O)c3ccccc3)[C@]3(O)C[C@H](O)C(C)=C1C3(C)C)[C@]1(OC(C)=O)CO[C@@H]1C[C@@H]2O | 0.951 ± 0.013 | 1.04 ± 0.021 | 0.9845 ± 0.0078 | 0.95 ± 0.028 | 0.887 ± 0.076
